The list is not random: actives were taken first. Their share in the collection is about 17%.
HT1080-NT tox: kills 2HG-producing HT-1080-NT fibrosarcoma cells; Potency, µM (doses to about 46.1 µM), actives largely listed as cytotoxic; actives 1.6% (n = 360,000); HT-1080-NT fibrosarcoma viability, CellTiter-Glo ATP luminescence, 48 h;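 note: NT is the 2HG producing partner of a matched IDH1 knockdown line; nearly all actives have a fitted effect of over 55% in size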
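Fibrosarcoma NT cells, 750 per well in 5% FBS RPMI, were exposed to compound for 48 hours. Viability: CellTiter-Glo luminescence.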
DT40 TDP1 CPT: DT40-hTDP1 cell growth loss with CPT; chicken DT40 Tdp1-/-;hTDP1 cells + 20 nM CPT, ATP luminescence, 48 h; Potency, µM (series often up to 46.2 µM), hits mostly inhibitors; actives 12% (n = 420,000); AID 686979; note: nearly all actives have a fitted effect of over 55% in size
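Chicken DT40 Tdp1-/- cells stably complemented with human TDP1 were seeded at 400 cells/well in medium containing 20 nM camptothecin, exposed to pin-transferred compounds, and grown at 37 °C for at least 48 hr. Viability was read as ATP luminescence.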
HT1080 IDH1KD tx: kills HT-1080 cells with IDH1 knockdown. HT-1080 IDH1 knockdown viability, ATP luminescence, 48 h. Potency, µM (highest dose often 46.1 µM), usual class: cytotoxic. actives 2% (n = 360,000)
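Viability of IDH1-knockdown HT-1080 fibrosarcoma cells was assessed by CellTiter-Glo after 48 h at 37 °C with titrated compound; concentration-effect curves were classified by fit quality and response size.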
HepG2 viability: kills HepG2 cells in TGF-b inhibitor counter-screen; actives 0.76% (n = 410,000); AID 588856; Potency, µM (series often up to 46.1 µM), hits mostly cytotoxic; HepG2 CAGA-GFP viability, ATP luminescence, 18 h
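HepG2 CAGA-GFP cells (1000/well, DMEM with 1% FBS) received compound, then TGF-beta at 500 pg/mL final, and were incubated 18 hours at 37 degrees C. Viability was read by CellTiter-Glo luminescence. Media-only wells were set as complete cell-killing and DMSO as no toxicity.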
DT40 TDP1 no CPT: qHTS for Inhibitors of human tyrosyl-DNA phosphodiesterase 1 (TDP1): qHTS in cells in absence of CPT. actives 15% (n = 420,000). Potency, µM (top dose mostly 46.2 µM), usual class: inhibitors. DT40 Tdp1-/- hTDP1 cells, no CPT, ATP luminescence, 48 h; note: nearly all actives have a fitted effect of over 55% in size
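Compound effects on proliferation are scored in DT40 Tdp1-/-;hTDP1 cells in the absence of CPT. ATP levels (CellTiter-Glo luminescence) are recorded after a ≥48 hr, 37 °C incubation.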
TGFb inhibitor: blocks TGF-b signaling; HepG2 CAGA-GFP TGF-b/SMAD3 reporter, GFP fluorescence, 18 h; TGF-beta stimulated, 500 pg/mL final; Potency, µM (doses to about 46.1 µM), usual class: inhibitors; actives 1.2% (n = 410,000); note: nearly all actives have a fitted effect of over 65% in size
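HEPG2 CAGA-GFP reporter cells (1000/well, DMEM with 1% FBS) received compounds, then recombinant TGF-beta at 500 pg/mL final for 18 hours at 37 degrees C. Per-cell GFP summed per well was normalised to unstimulated and stimulated DMSO controls before curve fitting.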
Hits are given with their value; n = inactive; u = inconclusive; x = no result shown; [ ] = dose if it differs, or a comment. Calls come from the whole dose curve; as a rule, active = well fitted curve in the direction sought with a large enough effect; inconclusive = small, poorly fitted or top-dose-only effect, or another doubt; inactive = no such curve, though single readings can be large; an effect the other way counts as inactive or inconclusive.

SMILES | HT1080-NT tox | DT40 TDP1 CPT | HT1080 IDH1KD tx | HepG2 viability | DT40 TDP1 no CPT | TGFb inhibitor
CC(C)CNC(=O)CCc1c[nH]c2ccccc12 | n | n | n | n | n | n
CC1Cc2cccc3ccc(=O)n(c23)C1 (stereo not drawn) | n | n | n | n | n | n
Cc1ccc(S(=O)(=O)NC23CC4CC(CC(C4)C2)C3)cc1 | n | u | n | n | 20.6µM | n
CC(=O)Oc1ccc(N2C(=O)C3C(C2=O)C(C(=O)c2ccc(Cl)cc2)N2CCCC32)cc1 (stereo not drawn) | u | u | 23µM | n | 18µM | u
COc1ccc(NC(=O)CCc2c(C)nc3c(c2C)c(=O)n(C)c(=O)n3C)c(OC)c1 | x | n | x | n | u | n
CC(=O)Nc1cc(C(=O)N2CCOCC2)ccc1S(=O)(=O)c1ccc(C)cc1 | n | n | n | n | n | n
Cc1ccc(S(=O)(=O)N(C)c2ccc(OC(C)C(=O)N3CCCC3)cc2)cc1C (stereo not drawn) | n | u | n | n | u | n
COc1ccc(NS(=O)(=O)c2cccc(C(=O)N/N=C/c3c(F)c(F)c(F)c(F)c3F)c2)cc1 | u | 21µM | u | n | 23µM | u
CCOC(=O)c1cc(C#N)c(N2CCN(C(=O)c3cccc(C(F)(F)F)c3)CC2)nc1C(F)(F)F | n | u | u | n | 14.6µM | u
COc1cc(=O)n2c(c1C(=O)NCc1nccs1)CCN(Cc1ccccc1F)CC2 | x | n | x | x | n | x
COc1cc(C(C)n2nnc3ccccc32)ccc1O (stereo not drawn) | n | n | n | n | n | n
CCc1cccc(C)c1NC(=O)CSc1nc(C)cc(C)c1C(=O)Nc1ccccc1 | x | u | x | n | u | n
CCc1nnc(NC(=O)c2ccc(S(=O)(=O)N(CC)Cc3ccccc3)cc2)o1 | n | 11.6µM | u | n | 7.31µM | n
O=C(c1cccnc1)N1N=C2CCCCCC2C1(O)C(F)(F)F (stereo not drawn) | n | n | n | n | n | n
Cc1oc(-c2ccc(Cl)cc2)nc1CN1CCCC(C(=O)NCCCN2CCCC2=O)C1 (stereo not drawn) | n | 8.2µM | n | n | 8.2µM | n
O=C(CCN1CCN(c2ccccc2)CC1)Nc1ccc(Cl)cc1 | n | n | n | n | n | n
O=Cc1ccnc2ccccc12 | x | 2.8µM | x | n | n | n
COc1cc(C2CC(=O)c3c([nH]c(C(=O)OCc4ccc(C)cc4)c3C)C2)cc(OC)c1OC (stereo not drawn) | x | 1.5µM | x | n | 0.92µM | u
O=C(O)C1CC=CCC1C(=O)Nc1ccc2c(c1)CCC2 (stereo not drawn) | n | n | n | n | n | n
O=S(=O)(Nc1ccc(-c2ccc(N3CCCCCC3)nn2)cc1)c1cccc(C(F)(F)F)c1 | x | 15µM | x | n | u | u
O=C(CNc1ccc2ccccc2c1)N/N=C/c1ccccn1 | n | u | n | n | 18.4µM | n
COc1ccc(NC(=O)Cc2coc3cc(C)c(C(C)C)cc23)cc1S(=O)(=O)N1CCOCC1 | n | 12µM | n | n | 12µM | u
Cc1cc(N2CCCC2=O)ccc1S(=O)(=O)NC1CCCCC1 | n | u | n | n | 21µM | n
COC(=O)c1ccc(Oc2nc(Nc3ccc(C)c(C)c3)nc(N(C)C)n2)cc1 | u | 11µM | u | n | 18µM | u
Cc1ccc(C(=O)NNC(=O)CSc2nnc(C(C)C)n2C)cc1 | n | n | n | n | n | n
SMILES | HT1080-NT tox | DT40 TDP1 CPT | HT1080 IDH1KD tx | HepG2 viability | DT40 TDP1 no CPT | TGFb inhibitor
Cc1c(N)ccc(-n2nc3ccccc3n2)c1C | n | n | n | n | n | n
CCn1cc(CN2CCCC(C(=O)Nc3cccc(-c4cc5ccccc5[nH]4)c3)C2)c(C)n1 (stereo not drawn) | 21µM | 23µM | u | n | u | u
O=C(COc1ccccc1Cl)N(Cc1ccco1)C1CCS(=O)(=O)C1 (stereo not drawn) | n | n | n | n | n | n
O=[N+]([O-])c1ccc(CSc2ncnc3c2ncn3[C@@H]2O[C@H](CO)[C@@H](O)[C@H]2O)cc1 | n | u | n | n | 13µM | n
N#Cc1ccccc1OCC(=O)N1CCN(c2ccccc2)CC1 | x | n | x | n | n | n
CCCn1nc(C(=O)Nc2nnc(CC)s2)c2ccccc2c1=O | n | n | n | n | n | n
CC(=O)Nc1ccc(OS(=O)(=O)c2ccccc2C)cc1 | n | n | n | n | u | n
CCc1ccc(NC(=O)CSc2nc3c(sc4ccccc43)c(=O)n2CCCOC)cc1 | x | u | x | n | u | n
CCCn1nc(C(=O)OCC(=O)Nc2cccc(OC)c2)c2ccccc2c1=O | n | n | n | n | n | u
COc1ccc(C(=O)NC(=S)NCCO)cc1Br | u | u | u | n | n | n
C=C1C(=O)OC2CC1C(O)CC(C)=CCCC(C)=CC(O)CC2C (stereo not drawn) | 15µM | 2.9µM | 7.3µM | n | 3.3µM | 11µM
COc1ccc(OC2CCN(S(=O)(=O)c3ccc(C(C)=O)cc3)CC2)cc1 | n | u | n | n | n | n
CC1CC(C)CN(S(=O)(=O)c2ccc(C(=O)N(C)Cc3ccccc3)cc2)C1 (stereo not drawn) | n | u | n | n | 21µM | u
CC(C)OCCCn1c(-c2ccc(Br)cc2)c[nH]c1=S | n | u | n | n | u | n
CCOc1ccccc1N(CC(=O)Nc1cccnc1)S(=O)(=O)c1ccc(C)cc1 | n | 18µM | n | n | u | n
CCn1c(CNC(=O)c2cccc(C)c2)nnc1SCC(=O)Nc1nnc(C)s1 | n | n | n | n | n | n
COc1cc(CNCc2c(C(=O)O)c(C)n(Cc3cccc(Cl)c3)c2C)cc(OC)c1OC | x | n | x | n | n | n
CCOc1ccc(NC(=O)Cn2c(=O)cc(C)c3c(C)nn(-c4ccc(CC)cc4)c32)cc1 | x | u | x | n | u | n
Cc1ccc(S(=O)(=O)N(CC(=O)Nc2cccnc2)c2cc(Cl)ccc2C)cc1 | x | 16µM | x | n | 18µM | u
CCN(CC)C(=O)c1ncn(Cc2ccccc2)c1C(=O)N(CC)CC | n | n | n | n | n | n
CC1(C)Cc2c(cnn2-c2ccccc2)C(=O)/C1=N\NC(=O)c1ccccc1N | u | u | n | n | n | n
CC(NC(=O)C1CCCN(S(=O)(=O)c2cnc[nH]2)C1)c1ccccc1 (stereo not drawn) | n | n | n | n | n | n
CCc1ccccc1NC(=O)CCc1c(C)nn(-c2ccc(N3CCOCC3)nn2)c1C | n | n | n | n | n | n
Cc1ccsc1CN(C(=O)c1oc2ccccc2c1C)C1CCS(=O)(=O)C1 (stereo not drawn) | x | 8.2µM | x | n | 5.17µM | x
